Shown is part of a subset that was picked to be rich in hits.
KDM5B inhibitor: inhibitors of human KDM5B histone demethylase; Q9UGL1; KDM5B demethylase, FDH-coupled NADH fluorescence (FDH is formaldehyde dehydrogenase); Potency, µM (titrated, usually from 57.7 µM), most hits filed as inhibitors; 220,000 compounds, 2.6% hits; AID 1347165; active = well fitted inhibition curve with a large enough effect; also: nearly all actives have a fitted effect of over 70% in size
Target sequence (Q9UGL1 whole entry, looked up): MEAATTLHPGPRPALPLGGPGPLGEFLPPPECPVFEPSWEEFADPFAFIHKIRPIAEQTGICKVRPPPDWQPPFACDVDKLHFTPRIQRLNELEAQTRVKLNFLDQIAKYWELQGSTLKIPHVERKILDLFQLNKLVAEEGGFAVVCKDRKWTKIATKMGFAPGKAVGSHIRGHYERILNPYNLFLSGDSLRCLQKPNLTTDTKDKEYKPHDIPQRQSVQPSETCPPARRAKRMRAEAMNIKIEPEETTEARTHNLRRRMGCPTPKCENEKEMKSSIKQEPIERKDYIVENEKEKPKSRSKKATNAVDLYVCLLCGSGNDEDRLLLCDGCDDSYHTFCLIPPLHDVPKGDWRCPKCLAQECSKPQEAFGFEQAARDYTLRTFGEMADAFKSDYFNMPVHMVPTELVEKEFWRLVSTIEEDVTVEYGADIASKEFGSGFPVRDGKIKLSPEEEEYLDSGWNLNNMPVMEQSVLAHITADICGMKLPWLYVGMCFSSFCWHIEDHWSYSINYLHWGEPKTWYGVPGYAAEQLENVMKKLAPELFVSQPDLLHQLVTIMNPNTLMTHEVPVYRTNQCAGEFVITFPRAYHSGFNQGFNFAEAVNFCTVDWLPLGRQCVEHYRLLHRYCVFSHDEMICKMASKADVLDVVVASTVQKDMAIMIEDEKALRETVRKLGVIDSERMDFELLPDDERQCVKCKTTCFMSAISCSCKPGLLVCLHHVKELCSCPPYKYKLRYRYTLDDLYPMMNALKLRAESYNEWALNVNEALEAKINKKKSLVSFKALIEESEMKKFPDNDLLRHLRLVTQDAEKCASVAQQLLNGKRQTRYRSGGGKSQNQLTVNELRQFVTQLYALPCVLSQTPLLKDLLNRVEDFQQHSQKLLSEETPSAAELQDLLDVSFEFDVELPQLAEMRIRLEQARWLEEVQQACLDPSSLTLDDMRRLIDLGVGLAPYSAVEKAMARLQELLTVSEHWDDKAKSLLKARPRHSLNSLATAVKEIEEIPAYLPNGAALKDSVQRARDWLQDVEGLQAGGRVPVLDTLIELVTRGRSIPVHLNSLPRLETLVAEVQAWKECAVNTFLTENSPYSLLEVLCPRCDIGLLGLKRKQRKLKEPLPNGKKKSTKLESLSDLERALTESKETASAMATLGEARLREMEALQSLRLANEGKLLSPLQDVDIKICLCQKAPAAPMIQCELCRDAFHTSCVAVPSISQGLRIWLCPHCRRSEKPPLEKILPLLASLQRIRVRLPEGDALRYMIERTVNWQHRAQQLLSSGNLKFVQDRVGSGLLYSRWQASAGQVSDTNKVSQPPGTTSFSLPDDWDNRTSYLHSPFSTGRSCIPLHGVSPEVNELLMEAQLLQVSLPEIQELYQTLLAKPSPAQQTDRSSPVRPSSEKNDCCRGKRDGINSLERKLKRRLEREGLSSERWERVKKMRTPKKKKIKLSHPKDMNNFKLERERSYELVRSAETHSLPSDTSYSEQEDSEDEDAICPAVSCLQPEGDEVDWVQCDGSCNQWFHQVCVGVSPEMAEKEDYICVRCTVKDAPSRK
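Measured: NADH fluorescence change, 30 min, RT. System: KDM5BΔAP 200 nM final, H3K4me3 peptide, α-KG, Fe(II), ascorbate, NAD⁺ plus FDH, pH 7.5 HEPES. Compounds: titrated, 10 min pre-incubation with enzyme.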
Hits are given with their value; . = inactive.

SMILES	KDM5B inhibitor
Cc1c(-c2ccc(Cl)cc2)[n+](=O)c(-c2ccccc2)cn1[O-]	.
COc1ccccc1-c1nc(C2CC(=O)N(c3ccc(C)cc3)C2)no1 (stereo not given)	.
COc1ccc(Cc2nc3nccc(-c4ccco4)n3n2)cc1	.
Cc1cc(C(=O)N2C[C@@H](CN3CCCCCC3)[C@@H](CO)C2)nc(C)n1	.
O=C1CC2(CCN(CC3CCNC3)C2)Nc2ccccc2N1 (stereo not given)	112µM
Cc1ccc(-c2nc(C3CC(=O)N(c4ccc(F)c(Cl)c4)C3)no2)cc1 (stereo not given)	.
CCOc1ccc(-n2nc(C(=O)NCCCN3CCN(CC)CC3)c3ccccc3c2=O)cc1	.
CCCCNC(=O)CC(c1cccc([N+](=O)[O-])c1)c1c[nH]c2c(CC)cccc12 (stereo not given)	.
O=C(NCc1ccc(F)cc1)c1cc(C2CC2)nc2onc(C3CCCN3)c12 (stereo not given)	.
O=C(CCN1C(=O)/C(=C/c2ccccc2F)SC1=S)Nc1cccnc1	.
O=C(Nc1cccc(F)c1)N1CCc2c(c3ccccc3n2CC2CC2)C1	22µM
CCn1nccc1C(=O)N1CCc2ncnc(N3CCOCC3)c2CC1	.
CC(C)NC(=O)CC1(C(=O)NCc2ccc(Cl)cc2)CCCC1	.
Cc1ccc(-n2nc(C)c([C@H]3C=C[C@@H](O)C3)c2C)cc1Cl	.
O=C(Nc1cccc2ccccc12)O[C@@H]1CO[C@H]2[C@@H]1OC[C@@H]2NC(=O)C1CCC1	.
Cc1cc(NC(=O)CCN2CCN(Cc3cccc4ccccc34)CC2)ccc1Br	.
Cc1ccc(C#N)c(N2CCCC(c3nccn3CC3CCC3)C2)n1 (stereo not given)	32µM
Cc1cccc(Cn2nnc3c(=O)[nH]c(C4CCN(C(=O)c5ccc(F)cc5)CC4)nc32)c1	.
O=C(Nc1ccc(F)cc1F)C1(CCO)CCN(c2ncccn2)C1 (stereo not given)	25µM
O=C(CCc1nnn2c1CN(S(=O)(=O)c1ccc(F)cc1)CC2)NC1CC1	.
COc1ccccc1Oc1coc2cc(OCc3ccccc3)ccc2c1=O	.
Cc1ccnc(N2CCC(O)(c3ccc(F)cc3)CC2)n1	28µM
CCc1ccc(-c2nc(C3CC(=O)N(c4ccc(Cl)cc4)C3)no2)cc1 (stereo not given)	.
CC(C)=CC1C(C(=O)NNC(=O)C2CC2)C1(C)C (stereo not given)	.
Cc1ccccc1-c1cc(C(=O)NCCC(N)=O)c2c(c1)N(C)CCO2	32µM
SMILES	KDM5B inhibitor
Cc1cccc(Cn2c(NCCCO)nc3c2c(=O)[nH]c(=O)n3C)c1	.
Cc1cc(=O)oc2cc(OCC(=O)NC3CCCc4c3[nH]c3ccccc43)ccc12 (stereo not given)	15.8µM
CN(C(=O)c1ccc2c(c1)NC(C)(CNCc1ccccc1)CO2)c1ccccc1 (stereo not given)	.
O=C(NCc1ccc(F)cc1)C1(CCO)CCN(c2ncccn2)C1 (stereo not given)	28µM
CN1CCN(c2ccc(-c3cccc(NC(=O)C4CCCCC4)c3)nn2)CC1	.
Cc1nc(-c2cccc(S(=O)(=O)N3CCC(C(=O)NCc4ccccc4Cl)CC3)c2)no1	.
COCCN1Cc2[nH]nc(-c3cccc(NC(C)=O)c3)c2CC1=O	.
CC(C)(C)n1nnnc1C1CC2(CCOCC2)C(=O)N1Cc1cc(F)ccc1F (stereo not given)	.
O=C(N/N=C/c1cccnc1)c1cc(-c2ccccc2Cl)nc2ccccc12	.
O=C1CC(c2noc(-c3ccccc3F)n2)CN1C1CCCCC1 (stereo not given)	.
COc1ccc(C(=O)c2cc3ccccc3o2)cc1OC	.
Cc1ccc(NC(=O)N2CCc3c(c4ccccc4n3CC3CC3)C2)cc1	22µM
N#Cc1cccc(-c2cn3c(n2)N(C(=O)c2cccnc2)CCC3)c1	35µM
Cc1nc2nc(SCC(=O)NCCc3ccc(Cl)cc3)nn2c(C)c1Cc1c(F)cccc1Cl	.
Cc1c(CN2CCCC(c3ccc(C(=O)O)cc3)C2)cnn1C (stereo not given)	.
Clc1cc(N2CCC(N3CCOCC3)CC2)n2nccc2n1	.
Cc1ccc(Cl)cc1NC(=O)COC(=O)c1ccc(C)c(S(=O)(=O)N2CCCCC2)c1	.
CC(C)c1nnc(SCC(=O)N(C)CCOc2ccc(Br)cc2)n1Cc1ccco1	.
COCCn1ccc2c(C3=CCOCC3)nc(-c3cccc4cn[nH]c34)cc21	35µM
O=C(CCN1CCC(c2ccccc2)C1)c1ccco1 (stereo not given)	.
Cc1onc(-c2ccccc2Cl)c1-c1nc(C2CCOC2)no1 (stereo not given)	.
C[C@]1(O)CCN(C(=O)c2ccc3c(c2)OCC(=O)N3)C[C@@H]1O	.
COc1ccc(CCc2nc3nccc(-c4ccsc4)n3n2)cc1	.
O=C(O)Cn1ccc2cc(OCCc3cccc(-c4cccc(F)c4)c3)cnc21	40µM
CCC(C)(CC)C(O)(C#CC[N+]1(Cc2ccccc2)CCCCC1)c1ccccc1 (stereo not given)	.
SMILES	KDM5B inhibitor
COc1cccc(C2CNC(=O)c3nc(Cn4nc(C)c(C)c4C)[nH]c3C2)c1 (stereo not given)	.
O=C(CCCCCCC(=O)NCCN1CCCC1)NCCN1CCCC1	.
CN(C)S(=O)(=O)N1CCC(Oc2ccc(C(=O)N3C[C@H]4CC[C@H]3C4)cc2)CC1	.
COCCNC(=O)c1nc(-c2ccc([S+](C)(=O)[O-])cc2)c2ccccn12	.
CCOC(=O)c1ccc(NC(=O)Cn2c(-c3cnccn3)nc(C)c(CCO)c2=O)cc1	.
c1ccc(-c2nc(-c3ccc(C4CCCCC4)cc3)cs2)cc1	.
CCOc1cccc(C2c3c(oc4ccccc4c3=O)C(=O)N2c2nc(C)c(C(=O)OC)s2)c1 (stereo not given)	.
COc1ccccc1CCC(=O)NCc1nnc2ccc(-c3ccc(C)cc3)nn12	.
O=C(c1nc(-c2cccnc2)no1)N1CCN(c2ccc(Cl)cc2)CC1	.
COc1ccc(CNC(=O)Cn2c(=O)nc(-c3ccccc3)c3ccccc32)cc1OC	.
Cc1nnc(CN2CCOc3c(O)cc(-c4ccccc4C)cc3C2)s1	.
O=C(NCc1nnc2c(-c3nc(C4CC4)no3)cccn12)c1ccc(F)cc1Cl	20µM
Cc1ccccc1S(=O)(=O)N1CCC(CCC(=O)Nc2cccnc2)CC1	.
COc1cc(/C=N/NC(=O)CSc2ccccn2)ccc1OC(C)C	.
N#Cc1cccc(CN[C@H]2[C@H](O)[C@H](O)C[C@@H]2c2ccc(C(F)(F)F)nc2)c1	.
COc1ccnc(N2CCN(CC3(O)CCCNC3)CC2)n1 (stereo not given)	.
O=C(c1ccsc1)N1CCCn2cc(-c3ccccc3F)nc21	.
CN1CCOc2c(C(=O)NCCC(N)=O)cc(-c3ccccc3F)cc21	32µM
CCc1ccc(-c2cn3nc(CC)sc3n2)cc1	.
Cc1nn(C)cc1-c1ccn[nH]1	.
COCc1ccc2c(c1)c(OC(C)(C)C(=O)NCCCn1ccnc1)nn2Cc1ccccc1	.
Cc1cc(NC(=O)NCC(c2cccs2)N2CCCC2)no1 (stereo not given)	.
CC(C)Cn1c2c(c(=O)[nH]c1=O)C(NS(=O)(=O)c1ccc(Cl)cc1)(C(F)(F)F)C(=O)N2 (stereo not given)	.
NC(=O)Cc1c[nH]c2ncc(-c3ccc(F)c(Cl)c3)cc12	40µM
O=C1N(Cc2ccc(F)cc2)CCCC12CCN(CC1CCCC1)C2 (stereo not given)	.

High-throughput results from PubChem BioAssay.
